Measurements as given in PubChem BioAssay (EPA / NIEHS).
Records with an inconclusive call do not appear. The source made the active and inactive calls. Rule for the calls: active = hit-call score of the fitted dose curve at least 0.9, where 1 is the maximum; inconclusive = response in the unintended direction; inactive = score below 0.9.

What follows are molecules tested against human Thyroid Receptor alpha (THRa1), THRA (gene 7067) (UniProt P10827) (assay: ATG_THRa1_TRANS: Attagene TRANS-FACTORIAL HepG2 Assay for human Thyroid Receptor alpha (THRa1) (AID 2283014)).
Experimental: ATG_TRANS is a cell-based, multiplexed-readout assay that uses HepG2, a human liver cell line, with measurements taken at 24 hours after chemical dosing in a 24-well plate.ATG_THRa1_TRANS is one of 30 assay component(s) measured or calculated from the ATG_TRANS assay. It is designed to make measurements of mRNA induction, a form of inducible reporter, as detected with fluorescence intensity signals by Reverse transcription polymerase chain reaction (RT-PCR) and Capillary electrophoresis technology.Data from the assay component ATG_THRa1_TRANS was analyzed into 1 assay endpoint. This assay endpoint, ATG_THRa1_TRANS, was analyzed in the positive analysis fitting direction relative to DMSO as the negative control and baseline of activity. Using a type of inducible reporter, measures of mRNA for gain-of-signal activity can be used to understand the reporter gene at the transcription factor-level as they relate to the gene THRA. Furthermore, this assay endpoint can be referred to as a primary readout, because this assay has produced multiple assay endpoints where this one serves a reporter gene function. To generalize the intended target to other relatable targets, this assay endpoint is annotated to the nuclear receptor intended target family, where the subfamily is non-steroidal.
Human liver HepG2 cells are transiently transfected with multiple reporter transcription units (MRTUs) in 6-well plates using FuGene 6 reagent (Roche; 3 ml FuGene/1 mg DNA). The MRTU constructs are regulated by a cis-regulating element (promoter). […] A major difference between the CIS and TRANS system is that in CIS activities of endogenous TFs are measured, whereas the TRANS assay evaluates changes in activities of exogenous, chimeric NR-Gal4 proteins. […] At the end of 24 hour incubation, total RNA was isolated using TriZol reagent (Invitrogen). The isolated RNA is then reverse-transcribed using oligo(dT) primer and Mo-MLV reverse transcriptase (Invitrogen) with DNAse I (Ambion) treatment for 30 min. The one-tenth of the produced cDNA was amplified by PCR using Taq DNA polymerase (Invitrogen) and two reporter sequence-specific primers. The PCR products were fluorescently labeled by primer extension with 6-arboxyfluorescein (6-FAM) 5'-labeled reporter sequence-specific primer (2 min at 95 C, 20 s at 68 C and 10 min at 72 C) and these products were digested with 5U of HpaI (New England Biolabs) for 2h at 37 C. The fragments were purified using Qiaquick PCR columns (Qiagen), analyzed on an ABI 3130xL genetic analyzer (Applied Biosystems) with peak positions identified by using a set of X-rhodamine (ROX)-labeled MapMarker1000 molecular weight standards (BioVentures). The raw capillary electrophoresis data was processed using Attagraph software (Attagene).

human Thyroid Receptor alpha (THRa1), THRA (gene 7067), sequence (P10827 whole entry, looked up): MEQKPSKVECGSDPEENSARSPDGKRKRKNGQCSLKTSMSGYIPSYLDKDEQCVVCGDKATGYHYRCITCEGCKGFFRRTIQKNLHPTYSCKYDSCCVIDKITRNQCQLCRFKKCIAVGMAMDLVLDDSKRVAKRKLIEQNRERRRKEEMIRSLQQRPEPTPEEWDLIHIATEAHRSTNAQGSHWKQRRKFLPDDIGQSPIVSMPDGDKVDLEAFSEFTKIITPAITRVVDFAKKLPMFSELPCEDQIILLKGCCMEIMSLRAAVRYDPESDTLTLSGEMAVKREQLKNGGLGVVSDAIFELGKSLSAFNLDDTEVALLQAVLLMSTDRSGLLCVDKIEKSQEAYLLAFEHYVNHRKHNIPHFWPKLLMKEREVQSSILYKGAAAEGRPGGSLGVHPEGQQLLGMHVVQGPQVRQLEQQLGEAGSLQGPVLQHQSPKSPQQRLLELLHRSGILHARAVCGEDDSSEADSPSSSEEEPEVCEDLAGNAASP

Compound	outcome	AC50
CC(=O)CCC1=C(C)CCCC1(C)C	inactive	
CCC(C)(O)CCCC(C)C (stereo not given)	inactive	
O=C(Oc1ccccc1)c1ccccc1O	inactive	
O=C(O[C@@H]1Cc2c(O)cc(O)cc2O[C@@H]1c1cc(O)c(O)c(O)c1)c1cc(O)c(O)c(O)c1	inactive	
CC(C)c1ccc2ncccc2c1	inactive	
CCc1occc(=O)c1O	inactive	
c1ccc2cnccc2c1	inactive	
Oc1ccc(/C=C/c2cc(O)cc(O)c2)cc1	inactive	
Cc1c(Cl)cccc1Cl	inactive	
CCC(C)c1ccccc1 (stereo not given)	inactive	
Nc1ccc(O)c([N+](=O)[O-])c1	inactive	
CC(=O)OCC=C(C)C	inactive	
Cc1ccc([N+](=O)[O-])cc1N	inactive	
CCCCOC(=O)CCC(C)=O	inactive	
CCCCNS(=O)(=O)c1ccccc1	inactive	
CC=CC(=O)OCC(C)C	inactive	
COC(Cc1ccccc1)OC	inactive	
Oc1c(Cl)cc(Cl)c(Cl)c1Cl	inactive	
CCCCCCOC(=O)CCCCC(=O)OCCCCCC	inactive	
COc1ccc(-c2coc3cc(O)cc(O)c3c2=O)cc1	inactive	

Compound	outcome	AC50
CCOC(=O)[C@H](O)[C@@H](O)C(=O)OCC	inactive	
Nc1ccc(C(=O)OCCCOC(=O)c2ccc(N)cc2)cc1	inactive	
CC(CCC(=O)O)(c1ccc(O)cc1)c1ccc(O)cc1	inactive	
Cc1cc(C)c(C=O)c(C)c1	inactive	
CCCC/C=C/C=C\C=O	inactive	
CCNc1nc(NC(C)(C)C)nc(OC)n1	inactive	
CCC[Si](OC)(OC)OC	inactive	
CC1CCC(C(C)(C)S)C(=O)C1 (stereo not given)	inactive	
CC(=O)OC1CCCCC1C(C)(C)C (stereo not given)	inactive	
CC(=O)OC(C)c1ccccc1 (stereo not given)	inactive	
[Cl][Sc]([Cl])[Cl]	inactive	
C1CCSC1	inactive	
C=CCCCCCCCCO	inactive	
CC/C=C\CCOC(=O)c1ccccc1O	inactive	
CC(C)C(=O)OCCc1ccccc1	inactive	
CC(C)=CCl	inactive	
CCCCCCCC(=O)OCC(COC(=O)CCCCCCC)OC(=O)CCCCCCC	inactive	
C=C(C)C(=O)OCC(O)COc1ccc(C(C)(C)c2ccc(OCC(O)COC(=O)C(=C)C)cc2)cc1 (stereo not given)		23.8 µM (active)
CCCC(CC)c1ccccc1 (stereo not given)	inactive	
COC(=O)c1ccccc1C	inactive	
